SARS PLP yeast: qHTS of Yeast-based Assay for SARS-CoV PLP; S. cerevisiae expressing SARS-CoV PLpro, growth rescue; Potency, µM (series often up to 32.9 µM), without a hit: at the highest dose activity, positive = growth rescue, hits mostly activators; actives 0.19% (n = 330,000); AID 485353, 2010; calls by dose curve; note: potency is the fitted concentration of half-maximal effect; 0% is about no effect; nearly all actives have a fitted effect of over 55% in size
HCV inh: qHTS Assay for Inhibitors of Hepatitis C Virus (HCV); actives 3.4% (n = 340,000); Potency, µM (titrated, usually from 41.8 µM), for inactives: at the top dose activity change, negative = inhibition, usual class: inhibitors; AID 651820, 2012; Huh7.5.1 HCVcc-Cre infection, luciferase reporter, 44 h; note: potency is the fitted concentration of half-maximal effect; % is set by controls: 0 for no effect and ±100 for the full control effect
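Compounds are dispensed onto cells plated 4 h earlier at 1,000 per well, with HCVcc-Cre virus (about 0.5 moi) added next. Following 44 h of culture, luminescent signal is measured for 15 sec after 15 min with substrate at room temperature.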
HCMV antiviral: qHTS Assay for inhibitors of the human cytomegalovirus (HCMV); AID 1259415, 2018; HFF cells, HCMV-luciferase reporter, 72 h; stronger effect = lower value; activity change, negative = inhibition, % at 57.5 µM; actives 4.5% (n = 410,000); in the data active = activity change below about -60%; inconclusive = no clear call, values can overlap the other calls; inactive = above about -39%; note: % is set by controls: 0 for no effect and ±100 for the full control effect
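Human foreskin fibroblasts infected with luciferase-reporter HCMV at MOI 1 PFU/cell, compounds at two doses. Luciferase measured 72 h post infection; normalized to buffer-only basal and Salinomycin (10uM) controls.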
Pf growth 48h: Primary qHTS for delayed death inhibitors of the malarial parasite plastid, 48 hour incubation; actives 5.9% (n = 310,000); Potency, µM (series often up to 28.7 µM), without a hit: at the top dose activity change, negative = inhibition, actives largely listed as inhibitors; P. falciparum luciferase growth in erythrocytes, 48 h; AID 504832, 2011; note: potency is the fitted concentration of half-maximal effect; % is set by controls: 0 for no effect and ±100 for the full control effect
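Luciferase-expressing P. falciparum in infected erythrocytes (2% hematocrit, 0.1% parasitemia final) in RPMI 1640/0.5% Albumax were exposed to compound for 48 hours at 37 C, 5% CO2; growth read as luminescence.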
Sm TGR block: qHTS Assay for the Inhibitors of Schistosoma Mansoni Peroxiredoxins | Schistosoma mansoni thioredoxin glutathione reductase (TGR), Q962Y6 | purified TGR, DTNB reduction, TNB absorbance 405 nm | Potency, µM (series often up to 114 µM), for inactives: at the highest dose activity change, negative = inhibition, actives largely listed as inhibitors | actives 3% (n = 360,000) | AID 485364, 2010; note: potency is the fitted concentration of half-maximal effect; % is set by controls: 0 for no effect and ±100 for the full control effect; nearly all actives have a fitted effect of over 60% in size
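TGR 20 nM + NADPH 100 uM (dispensed conc.), cpd preinc 15 min RT; start with NADPH (500 uM addition) then DTNB (15 mM addition). Kinetic TNB absorbance, 405 nm filter. Four-parameter Hill fit across titration.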
Pf growth 96h: Primary qHTS for delayed death inhibitors of the malarial parasite plastid, 96 hour incubation. P. falciparum luciferase reporter growth, 96 h. Potency, µM (series often up to 28.7 µM), inactives show at the highest dose activity change, negative = inhibition, usual class: inhibitors. actives 6.9% (n = 320,000). AID 504834, 2011; note: potency is the fitted concentration of half-maximal effect; % is set by controls: 0 for no effect and ±100 for the full control effect
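Cell-based qHTS: luciferase-tagged P. falciparum in erythrocytes (2% hematocrit, 0.05% parasitemia final) incubated with compounds for 96 hours, 37 C, 5% CO2; luciferase detection reagent then added and luminescence measured.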
Starred values were filed as active, the others as inactive; ? = inconclusive; · = not tested or not shown; [ ] = remark or other dose. Compounds with a hit are over-represented: about 15% of the library has one in this group of screens. Unless noted, calls come from the whole dose curve; as a rule, active = well fitted curve in the direction sought with a large enough effect; inconclusive = small, poorly fitted or top-dose-only effect, or another doubt; inactive = no such curve, though single readings can be large; an effect the other way counts as inactive or inconclusive.

SMILES	SARS PLP yeast	HCV inh	HCMV antiviral	Pf growth 48h	Sm TGR block	Pf growth 96h
CCCC(C)C(=O)Nc1nc(C)c(-c2csc(Nc3cc(OC)ccc3OC)n2)s1 (configuration not stated)	1.7%	?	?	6.57µM*	1.6%	9.28µM*
O=C(CSc1ncc(-c2ccc(Cl)cc2)[nH]1)Nc1ccccc1F	·	·	-30.1	·	5.1%	·
CC(C)(C)S(=O)(=O)N1C[C@H]2CC/C=C\C/C=C\2[C@@H]1CCO	·	·	-0.1	·	·	·
CNC[C@@H]1Oc2cc(Br)ccc2S(=O)(=O)N([C@@H](C)CO)C[C@@H]1C	·	·	8.2	·	·	·
Cc1cccc(-c2nc3c(N4CCOCC4)nccc3[nH]2)c1	·	·	-0.5	·	·	·
O=C(NNc1ccc(C2CCCCC2)cc1)C(O)(c1ccccc1)c1cccs1 (configuration not stated)	-30.9%	?	28.9	?	-17.1%	74.2%
CC(C)n1c(SCC(=O)NC2CC2)nnc1-c1ccco1	0.8%	-4.5%	17.8	14.3%	-22.3%	-24.2%
N=c1n(Cc2ccc(Cl)cc2)c2ccccc2n1CC(O)COc1ccccc1 (configuration not stated)	-4.5%	12.6µM*	-102.4*	?	0.0%	-10.9%
COc1ccc(-n2nc(C(=O)NCC(=O)NC(C)C)c3ccccc3c2=O)cc1	1.2%	4.2%	?	-16.6%	14.2%	21.1%
CCN(CC(=O)Nc1cc(S(=O)(=O)N2CCOCC2)ccc1Cl)Cc1ccccc1	2.6%	7.94µM*	-30.1	11.7µM*	2.9%	11.7µM*
Cc1ccc(-n2ncc3c(N4CCCCCC4)ncnc32)cc1	·	·	-99.2*	·	2.3%	·
COc1ccc(-c2cc(C(=O)N3CCCCCC3)c3ccccc3n2)cc1	6.0%	?	-14.9	9.28µM*	5.0%	3.29µM*
COc1ccccc1S(=O)(=O)CC(O)COc1ccccc1Cl (configuration not stated)	?	7.4%	?	-12.6%	-23.7%	32.0%
CCN(CC)S(=O)(=O)c1ccc(C(O)=C(C#N)c2nc3ccccc3n2C)cc1	·	0.7%	5.8	·	·	·
NS(=O)(=O)c1ccc(CCNc2ccnc3cc(Cl)ccc23)cc1	-0.7%	?	-39.9	11.7µM*	4.6%	9.7%
CC(C)(C)OC(=O)N1CCC(c2c(C(=O)N3CCN(c4ccccc4F)CC3)cnn2-c2ccccc2Cl)CC1	·	·	-28.9	·	8.0%	·
CCOc1ccc(C2C3=C(CCCC3=O)Nc3ccc4ncccc4c32)cc1 (configuration not stated)	0.9%	?	56.0	134.0%	17.8µM*	?
CCOC(=O)N1CCC(N2C(=O)c3ccccc3C2Nc2cc(C)cc(C)c2)CC1 (configuration not stated)	-1.1%	-13.1%	-26.7	?	3.4%	?
CCOC(=O)[C@]12Cc3cc(C)ccc3[C@H]1N(C1CCCCC1)C(=O)c1ccccc12	·	·	-103.5*	·	·	·
N=C(N)Cc1ccccc1Sc1ccccc1	-0.1%	-2.5%	-14.8	-18.6%	3.5%	2.5%
O=C(COc1ccc(S(=O)(=O)N2CCCCC2)cc1)N1CCCCCC1	-1.1%	-10.3%	-11.9	?	1.8%	13.1µM*
N#CC1(NC(=O)CN2C(=O)NC3(CCCCCC3)C2=O)CCCCC1	1.0%	3.7%	19.5	-18.9%	0.3%	-17.2%
COc1cccc(/C=N/Nc2nccnc2Cl)c1O	-6.1%	2.51µM*	-96.4*	?	-1.1%[57.1 µM]	-2.9%
CC(C)Oc1ccc(C2c3c(oc4ccccc4c3=O)C(=O)N2CCCN2CCOCC2)cc1 (configuration not stated)	-2.4%	-5.5%	-27.0	?	39.8µM*	?
O=C(/C=C/c1ccc(Cl)c([N+](=O)[O-])c1)Nc1ccc(N2CCCC2)c(Cl)c1	6.7%	-16.7%	-67.5*	?	7.2%	79.9%[5.75 µM]
SMILES	SARS PLP yeast	HCV inh	HCMV antiviral	Pf growth 48h	Sm TGR block	Pf growth 96h
O=C1C(=O)N(CCc2c[nH]c3ccccc23)C(c2cccnc2)/C1=C(/O)c1ccccc1 (configuration not stated)	0.1%	·	·	-21.3%	-23.0%	18.9%
Cc1cccc(-c2nc3c(c(SCC(N)=O)n2)CCCC3)c1	-2.7%	3.9%	15.1	-12.1%	1.6%	20.4%
Cc1nn(C(=O)c2ccc(Cl)cc2)c(C)c1Sc1ccc(Cl)cc1	·	·	-2.0	·	-4.3%	·
Oc1ccc2ccccc2c1CNc1ccc(Br)cc1	0.9%	2.51µM*	-15.9	28.6%[0.00184 µM]	0.631µM*	1.4%
COc1ccc(S(=O)(=O)N2CCC(C(=O)NC(C)c3ccccc3)CC2)cc1 (configuration not stated)	·	·	-1.8	·	7.9%	·
COc1ccccc1N1CCN(C(=O)CCCn2nc(C)c([N+](=O)[O-])c2C)CC1	0.6%	-0.5%	-13.0	4.7%	-7.0%	10.4µM*
COc1ccc(C(C)C)cc1S(=O)(=O)N1CCN(C)CC1	4.2%	23.1%	-8.5	·	-8.8%	11.7µM*
CC(C)Oc1ccc(CNC(=O)c2ccc3nc(SCc4ccc(F)cc4)n(C)c3c2)cc1	·	·	-21.3	·	13.7%	·
CCOc1cccc(C(=O)Nc2ccccc2N2CCN(C(=O)C(C)C)CC2)c1	-22.9%	-29.2%	?	9.28µM*	1.1%	13.1µM*
O=C(O)c1cccc(-n2c(/C=C/c3cccc([N+](=O)[O-])c3)nc3ccccc3c2=O)c1	1.6%	2.4%	-7.4	?	-9.4%	?
O=C(CCCc1ccccc1)NCCS(=O)(=O)N1CCN(c2ccccc2)CC1	·	·	13.0	·	·	·
CN1C(=O)C(C2(O)C(=O)N(Cc3ccccc3)c3cc(F)ccc32)c2ccccc21 (configuration not stated)	·	·	-23.2	·	·	·
COc1ccc(C(=O)NNC(=S)NC(=O)/C=C/c2cccs2)cc1	-1.5%	?	-6.8	191.2%	9.1%	30.8%
O=C(C1CCN(S(=O)(=O)c2cccnc2)CC1)N1CCN(c2ccc(Cl)cc2)CC1	-0.7%	?	-90.0*	?	5.8%	?

Bioassay records as filed in PubChem BioAssay.
